# Reference: PubChem BioAssay AID1159580 (chemical genetic matrix, 2015)
# Several values for one entry are separate records, joined by “and”; a condition that tells them apart may be missing. Equal values may be shown once. The campaign covered roughly 5,500 compounds. About 2,000 (36%) were called active. About 18% were inconclusive and are not listed. The list shows a part of the results. Values without a mark were called inactive. No stated cut-off is given here; in the data, active means normalized growth mostly below about 0.91 (no sharp cut-off); inconclusive means no clear call, values can overlap the other calls; inactive means mostly above about 0.92.
# Assay: chemical genetic growth profiling, strain panel (AID 1159580);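 further: tested at 20 µM; growth read once vehicle control cultures reached saturation at 30 °C; 1 = growth at the plate median or of vehicle wells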
# Details: S. cerevisiae deletion strains, growth OD
# [1] = locus YBR021W, strain FUR4, stronger effect = lower value
# [2] = locus YBR229C, strain ROT2, stronger effect = lower value
# [3] = locus YCL029C, strain bik1, stronger effect = lower value
# [4] = locus YDL035C, strain GPR1, stronger effect = lower value
# [5] = locus YDL074C, strain BRE1, stronger effect = lower value
# [6] = locus YDL101C, strain DUN1, stronger effect = lower value
# [7] = locus YDL134C, strain PPH21, stronger effect = lower value
# [8] = locus YDL185W, strain tfp1, stronger effect = lower value
# [9] = locus YDL192W, strain arf1, stronger effect = lower value
# [10] = locus YDR101C, strain arx1, stronger effect = lower value
# [11] = locus YDR150W, strain NUM1, stronger effect = lower value
# [12] = locus YDR162C, strain NBP2, stronger effect = lower value
# [13] = locus YDR318W, strain mcm21, stronger effect = lower value
# [14] = locus YDR388W, stronger effect = lower value
# [15] = locus YDR502C, strain sam2, stronger effect = lower value
# [16] = locus YER110C, stronger effect = lower value
# [17] = locus YER155C, strain BEM2, stronger effect = lower value
# [18] = locus YER167W, strain BCK2, stronger effect = lower value
# [19] = locus YGL078C, strain dbp3, stronger effect = lower value
# [20] = locus YGL086W, strain mad1, stronger effect = lower value
# [21] = locus YGL248W, strain PDE1, stronger effect = lower value
# [22] = locus YGR135W, strain pre9, stronger effect = lower value
# [23] = locus YGR252W, strain gcn5, stronger effect = lower value
# [24] = locus YHR030C, strain SLT2, stronger effect = lower value
# [25] = locus YHR079C, strain IRE1 (second series), stronger effect = lower value
# [26] = locus YHR094C, strain hxt1, stronger effect = lower value
# [27] = locus YHR129C, strain ARP1, stronger effect = lower value
# [28] = locus YHR200W, strain rpn10, stronger effect = lower value
# [29] = locus YIL066C, strain RNR3, stronger effect = lower value
# [30] = locus YIL073C, strain SPO22, stronger effect = lower value
# [31] = locus YIL125W, strain kgd1, stronger effect = lower value
# [32] = locus YIR030C, strain dcg1, stronger effect = lower value
# [33] = locus YJL095W, strain BCK1, stronger effect = lower value
# [34] = locus YJL134W, strain LCB3, stronger effect = lower value
# [35] = locus YJL168C, strain set2, stronger effect = lower value
# [36] = locus YJL187C, strain SWE1 (second series), stronger effect = lower value
# [37] = locus YJR043C, strain POL32, stronger effect = lower value
# [38] = locus YKL009W, strain mrt4, stronger effect = lower value
# [39] = locus YKL068W, stronger effect = lower value
# [40] = locus YKL085W, strain MDH1 (second series), stronger effect = lower value
# [41] = locus YKL085W, strain MDH1, stronger effect = lower value
# [42] = locus YKR001C, strain vps1, stronger effect = lower value
# [43] = locus YLR039C, strain RIC1, stronger effect = lower value
# [44] = locus YLR058C, strain SHM2, stronger effect = lower value
# [45] = locus YLR102C, strain apc9, stronger effect = lower value
# [46] = locus YLR262C, strain YPT6, stronger effect = lower value
# [47] = locus YLR268W, strain sec22, stronger effect = lower value
# [48] = locus YLR330W, strain CHS5, stronger effect = lower value
# [49] = locus YLR342W, strain FKS1 (second series), stronger effect = lower value
# [50] = locus YLR371W, strain rom2, stronger effect = lower value
# [51] = locus YLR418C, strain cdc73, stronger effect = lower value
# [52] = locus YML016C, strain PPZ1, stronger effect = lower value
# [53] = locus YML032C, strain rad52, stronger effect = lower value
# [54] = locus YML124C, strain tub3, stronger effect = lower value
# [55] = locus YMR078C, strain ctf18, stronger effect = lower value
# [56] = locus YMR223W, strain ubp8, stronger effect = lower value
# [57] = locus YMR307W, strain GAS1, stronger effect = lower value
# [58] = locus YNL067W, strain RPL9B, stronger effect = lower value
# [59] = locus YNL153C, strain GIM3, stronger effect = lower value
# [60] = locus YNL233W, strain BNI4, stronger effect = lower value
# [61] = locus YNL250W, strain rad50, stronger effect = lower value
# [62] = locus YNL271C, strain bni1, stronger effect = lower value
# [63] = locus YNL298W, strain CLA4, stronger effect = lower value
# [64] = locus YNL307C, strain MCK1, stronger effect = lower value
# [65] = locus YNL322C, strain KRE1, stronger effect = lower value
# [66] = locus YNR052C, strain pop2, stronger effect = lower value
# [67] = locus YOL147C, strain pex11, stronger effect = lower value
# [68] = locus YOR061W, strain CKA2, stronger effect = lower value
# [69] = locus YOR069W, strain VPS5, stronger effect = lower value
# [70] = locus YOR136W, strain idh2, stronger effect = lower value
# [71] = locus YOR144C, strain elg1, stronger effect = lower value
# [72] = locus YOR184W, strain ser1, stronger effect = lower value
# [73] = locus YOR316C, strain cot1, stronger effect = lower value
# [74] = locus YPR119W, strain clb2, stronger effect = lower value
# [75] = locus YPR141C, strain kar3, stronger effect = lower value
# [76] = locus YPR163C, strain tif3, stronger effect = lower value
# [77] = locus YPR167C, strain met16, stronger effect = lower value
# [78] = strain wtn01, stronger effect = lower value
smiles,measurement,setting,value
COC(=O)/C(C)=C\CC12OC(C)(C)C3CC(C=C4C(=O)c5c(O)c6c(c(CCC(C)(C)Cl)c5OC431)OC1(C)CCC(=C(C)C)C6C1)C2=O (configuration not stated),normalized growth,[1],0.981
same,normalized growth,[2],1.02
same,normalized growth,[3],0.997
same,normalized growth,[4],1.01
same,normalized growth,[5],0.994
same,normalized growth,[6],0.999
same,normalized growth,[7],0.976
same,normalized growth,[8],1.01
same,normalized growth,[9],0.985
same,normalized growth,[10],0.992
same,normalized growth,[11],1.02
same,normalized growth,[12],1.01
same,normalized growth,[13],0.985
same,normalized growth,[14],1.01
same,normalized growth,[15],0.961
same,normalized growth,[16],1.02
same,normalized growth,[17],1.01
same,normalized growth,[18],1.01
same,normalized growth,[19],0.994
same,normalized growth,[20],0.962
same,normalized growth,[21],0.98
same,normalized growth,[22],0.982
same,normalized growth,[23],0.919
same,normalized growth,[24],1.02
same,normalized growth,[25],1
same,normalized growth,[26],1
same,normalized growth,[27],1.01
same,normalized growth,[28],0.984
same,normalized growth,[29],1.01
same,normalized growth,[30],0.987
same,normalized growth,[31],0.985
same,normalized growth,[32],1.01
same,normalized growth,[33],0.959
same,normalized growth,[34],1.03
same,normalized growth,[35],1.01
same,normalized growth,[36],0.986
same,normalized growth,[37],1.02
same,normalized growth,[38],0.979
same,normalized growth,[39],0.999
same,normalized growth,[40],0.997
same,normalized growth,[41],0.997
same,normalized growth,[42],0.952
same,normalized growth,[43],0.957
same,normalized growth,[44],1
same,normalized growth,[45],1.01
same,normalized growth,[46],0.946
same,normalized growth,[47],0.975
same,normalized growth,[48],1.01
same,normalized growth,[49],0.957
same,normalized growth,[50],1.02
same,normalized growth,[51],0.834 (active)
same,normalized growth,[52],1.01
same,normalized growth,[53],0.988
same,normalized growth,[54],1.02
same,normalized growth,[55],1
same,normalized growth,[56],0.985
same,normalized growth,[57],0.955
same,normalized growth,[58],1.02
same,normalized growth,"locus YNL128W, strain TEP1, stronger effect = lower value",1.04
same,normalized growth,[59],1
same,normalized growth,[60],0.993
same,normalized growth,[61],1.01
same,normalized growth,[62],1.01
same,normalized growth,[63],1.01
same,normalized growth,[64],0.981
same,normalized growth,[65],1.03
same,normalized growth,[66],0.989
same,normalized growth,"locus YOL006C, strain TOP1, stronger effect = lower value",1.06
same,normalized growth,"locus YOL012C, strain htz1",0.7
same,normalized growth,[67],1
same,normalized growth,[68],0.999
same,normalized growth,[69],1.02
same,normalized growth,[70],0.987
same,normalized growth,[71],1
same,normalized growth,[72],0.977
same,normalized growth,[73],0.999
same,normalized growth,[74],1.01
same,normalized growth,[75],1.02
same,normalized growth,[76],1
same,normalized growth,[77],0.982
same,normalized growth,[78],0.969
CC(C)=CCCC1(C)C=Cc2c(O)c3c(c(CC=C(C)C)c2O1)OC12C(=CC4CC1C(C)(C)OC2(C/C=C(\C)C(N)=O)C4=O)C3=O (configuration not stated),normalized growth,[1],0.922
same,normalized growth,[2],1
same,normalized growth,[3],0.977
same,normalized growth,[4],0.932
same,normalized growth,[5],0.899
same,normalized growth,[6],0.96
same,normalized growth,[7],0.914
same,normalized growth,[8],0.996
same,normalized growth,[9],0.913 (active)
same,normalized growth,[10],0.958
same,normalized growth,[11],1
same,normalized growth,[12],0.92
same,normalized growth,[13],0.941
same,normalized growth,[14],0.96
same,normalized growth,[15],0.924
same,normalized growth,"locus YEL061C, strain CIN8, stronger effect = lower value",0.967
same,normalized growth,[16],0.999
same,normalized growth,[17],0.89 (active)
same,normalized growth,[18],0.965
same,normalized growth,[19],0.963
same,normalized growth,[20],0.947
same,normalized growth,[21],0.894
same,normalized growth,[22],0.923
same,normalized growth,"locus YGR229C, strain SMI1, stronger effect = lower value",0.761 (active)
same,normalized growth,[23],0.856
same,normalized growth,[24],0.995 and 0.925
same,normalized growth,[25],0.99
same,normalized growth,"locus YHR079C, strain IRE1, stronger effect = lower value",0.933
same,normalized growth,[26],0.995
same,normalized growth,[27],0.944
same,normalized growth,[28],0.946
same,normalized growth,[29],0.878
same,normalized growth,[30],0.801
same,normalized growth,[31],0.943
same,normalized growth,[32],0.959
same,normalized growth,[33],0.875 and 0.963
same,normalized growth,[34],1
same,normalized growth,[35],0.987
same,normalized growth,[36],0.929
same,normalized growth,[37],0.981
same,normalized growth,"locus YJR066W, strain TOR1, stronger effect = lower value",0.906
same,normalized growth,"locus YJR075W, strain HOC1, stronger effect = lower value",0.944
same,normalized growth,[38],0.931
same,normalized growth,[39],0.995
same,normalized growth,[40],0.99
same,normalized growth,[41],0.99
same,normalized growth,"locus YKL190W, strain CNB1, stronger effect = lower value",0.985
same,normalized growth,[42],0.842 (active)
same,normalized growth,[43],0.898
same,normalized growth,[44],0.946
same,normalized growth,[45],1.01
same,normalized growth,"locus YLR113W, strain HOG1, stronger effect = lower value",0.852 (active)
same,normalized growth,[46],0.946
same,normalized growth,[47],0.896
same,normalized growth,[48],0.95
same,normalized growth,[49],0.913
same,normalized growth,[50],0.989
same,normalized growth,[51],0.699 (active)
same,normalized growth,[52],0.969
same,normalized growth,[53],0.96
same,normalized growth,[54],0.985
same,normalized growth,[55],0.971
same,normalized growth,[56],0.95
same,normalized growth,"locus YMR263W, strain SAP30, stronger effect = lower value",0.968
same,normalized growth,[57],0.833
same,normalized growth,[58],0.951
same,normalized growth,[59],0.958
same,normalized growth,"locus YNL183C, strain NPR1, stronger effect = lower value",0.868
same,normalized growth,[60],0.915
same,normalized growth,[61],0.983
same,normalized growth,[62],0.993
same,normalized growth,[63],0.989
same,normalized growth,[64],0.844 (active)
same,normalized growth,[65],0.976
same,normalized growth,[66],0.981
same,normalized growth,"locus YOL012C, strain htz1",0.568
same,normalized growth,[67],0.944
same,normalized growth,[68],0.963
same,normalized growth,[69],0.99
same,normalized growth,[70],0.98
same,normalized growth,[71],0.987
same,normalized growth,[72],0.872 (active)
same,normalized growth,"locus YOR231W, strain MKK1, stronger effect = lower value",0.937
same,normalized growth,[73],0.995
same,normalized growth,"locus YPL055C, strain LGE1, stronger effect = lower value",0.866
same,normalized growth,"locus YPL256C, strain CLN2, stronger effect = lower value",0.944
same,normalized growth,[74],0.989
same,normalized growth,[75],0.996
same,normalized growth,[76],0.982
same,normalized growth,[77],0.958
same,normalized growth,[78],0.937
